The record followed here is PubChem BioAssay (NCI).

About 79,000 compounds went through this panel and 15% of them were active in at least one assay; those are over-represented in the sample as a whole. Unmarked numbers belong to inactive results. The source made the active and inactive calls. Cut-off read from the data, not from the text of the source: active = growth inhibition above about 70%; inactive = the rest.

The assay can be described thus: NCI Yeast Anticancer Drug Screen. Data for the bub3 strain (AID 167). As to conditions: S. cerevisiae bub3 mutant strain, hits give high values. How it is done: Growth inhibition of yeast strains with defined genetic alterations is measured as a screen for potential anti-cancer activity. Selected strains with alterations in DNA damage repair or cell cycle control were exposed to compounds and growth inhibition was measured relative to vehicle treated controls. The strain used in this assay is bub3

Setting [1] is: at 5.0 µM (retest, dose inferred, filed as 0.5).
The mark [2] stands for this setting: at 50.0 µM (retest, dose inferred, filed as 5.0).

`CCCCCCCCCCCCCCCCn1cc(C(O)CN(C)C)c2ccccc21` (configuration not stated): the growth inhibition reads like this: under setting [1], -4%; under setting [2], 98% (active); (at 50.0 µM) 39.6%.
In the case of `CCCCCCCOC(=O)CSC#N`, the growth inhibition by setting is: under setting [1], 86% (active); under setting [2], 99% (active); (at 50.0 µM) 99.3% (active).
Regarding `CC1c2cc(c3c(c2O)CN([C@@H](C)C2CCCCC2)CO3)C(C)c2cc(c3c(c2O)CN([C@@H](C)C2CCCCC2)CO3)C(C)c2cc(c3c(c2O)CN([C@@H](C)C2CCCCC2)CO3)C(C)c2cc1c1c(c2O)CN([C@@H](C)C2CCCCC2)CO1` (some centres not stated), the growth inhibition runs as follows: under setting [1], -1%; under setting [2], -13%; (at 50.0 µM) 69.2%.
Consider `CCOC(=O)Nc1cc(NC(C)/C(=N/O)c2ccccc2)c([N+](=O)[O-])c(N)n1` (configuration not stated), for which the growth inhibition under setting [1] was -10%, the growth inhibition under setting [2] is 87% (active) and the growth inhibition (at 50.0 µM) is 62.1%.
Consider `COc1c(I)cc(I)c(O)c1I`, for which the growth inhibition reads like this: under setting [1], 3%; under setting [2], 36%; (at 50.0 µM) 69.9%.
For `CCOC(=O)CCCCCN`, in that order: 2%, -4% and 1.75%.
Turning to `Cc1c2ccccc2c(=O)n2c(-c3ccccn3)cccc12`, the growth inhibition runs as follows: under setting [1], -26%; under setting [2], -17%; (at 50.0 µM) 30.8%.
For `Nc1ccc(Oc2ccc(-c3ccccc3)cc2)c(Cl)c1`, the growth inhibition was 78% (active) under setting [1], 97% (active) under setting [2] and 98% (active) (at 50.0 µM).
Regarding `O=C1C=CC2C(=O)c3ccccc3C(=O)C2=C1` (configuration not stated), the growth inhibition is 1% under setting [1], 55% under setting [2] and 45.5% (at 50.0 µM).
In the case of `c1cc[c]([Sn]([S]c2cccc3cccnc23)([c]2ccccc2)[c]2ccccc2)cc1`, the growth inhibition reads like this: under setting [1], 99% (active); under setting [2], 99% (active); (at 50.0 µM) 99% (active).
For `O=C1NC(=Nc2ccccc2)C(=Nc2ccccc2)N1c1ccccc1`, the growth inhibition by setting is: under setting [1], -36%; under setting [2], 99% (active); (at 50.0 µM) 89.5% (active).
For `COc1ccc(/C(=N\Nc2ccc(Br)cc2)c2ccccc2/C(=N/Nc2ccc(Br)cc2)c2ccccc2OC)cc1`, in that order: -7%, 20% and 93.5% (active).
For `O=c1[nH]c(CN2CCCCC2)nn1-c1ccccc1`, in that order: 0%, -4% and 14.6%.
As for `c1ccc(-c2cc(N3CCCCC3)c(-c3ccccc3)o2)cc1`, the growth inhibition was 7% under setting [1], 12% under setting [2] and 85.4% (active) (at 50.0 µM).
